Values joined by “and” are separate entries in the source; they are usually repeats but may differ in a detail not shown here. Equal entries are not always repeated. About 2,000 (36%) of roughly 5,500 compounds were called active. Inconclusive results (about 18%) are left out. Rule as the data show it: active = normalized growth mostly below about 0.91 (no sharp cut-off); inconclusive = no clear call, values can overlap the other calls; inactive = mostly above about 0.92. The list shows a part of the results.
Experiment: chemical genetic growth profiling, strain panel (AID 1159580);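 also: tested at 20 µM; growth read once vehicle control cultures reached saturation at 30 °C; 1 = growth at the plate median or of vehicle wells; lower values mean less growth of the strain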
Conditions: S. cerevisiae deletion strains, growth OD

Measured: normalized growth

Fc1ccc([C@@H]2CCNC[C@H]2COc2ccc3c(c2)OCO3)cc1
inactive: locus YAL013W, strain DEP1, hits give low values 1.02 | locus YAL021C, strain ccr4, hits give low values 1 | locus YAL026C, strain drs2, hits give low values 0.997 | locus YAL030W, strain snc1, hits give low values 1.01 | locus YBL061C, strain skt5, hits give low values 0.991 | locus YBR009C, strain hhf1, hits give low values 1.01 | locus YBR021W, strain FUR4, hits give low values 1.01 | locus YBR023C, strain chs3, hits give low values 1 | locus YBR171W, strain sec66, hits give low values 0.984 | locus YBR229C, strain ROT2, hits give low values 1.01 | locus YBR231C, strain swc5, hits give low values 0.992 | locus YBR279W, strain paf1, hits give low values 1 | locus YCL011C, strain gbp2, hits give low values 0.999 | locus YCL016C, strain dcc1, hits give low values 0.99 | locus YCL029C, strain bik1, hits give low values 1.02 | locus YCL061C, strain MRC1, hits give low values 0.998 | locus YCL069W, strain vba3, hits give low values 1 | locus YCR088W, strain abp1, hits give low values 1 | locus YDL005C, strain med2, hits give low values 1.01 | locus YDL035C, strain GPR1, hits give low values 1.03 | locus YDL040C, strain nat1, hits give low values 0.992 | locus YDL074C, strain BRE1, hits give low values 1.01 | locus YDL101C, strain DUN1, hits give low values 1.01 | locus YDL134C, strain PPH21, hits give low values 1 | locus YDL185W, strain tfp1, hits give low values 1.01 | locus YDL192W, strain arf1, hits give low values 1.01 | locus YDR001C, strain nth1, hits give low values 0.999 | locus YDR069C, strain doa4, hits give low values 1.01 | locus YDR101C, strain arx1, hits give low values 1 | locus YDR137W, strain rgp1, hits give low values 1.09 | locus YDR150W, strain NUM1, hits give low values 1 | locus YDR159W, strain sac3, hits give low values 1.01 | locus YDR162C, strain NBP2, hits give low values 1 | locus YDR195W, strain ref2 1.02 | locus YDR297W, strain sur2, hits give low values 0.998 | locus YDR318W, strain mcm21, hits give low values 1.02 | locus YDR334W, strain swr1, hits give low values 1.01 | locus YDR335W, strain msn5, hits give low values 1.01 | locus YDR388W, hits give low values 1 | locus YDR392W, strain spt3, hits give low values 1.02 | locus YDR502C, strain sam2, hits give low values 0.998 | locus YEL003W, strain gim4, hits give low values 1.01 | locus YEL037C, strain rad23, hits give low values 1 | locus YEL061C, strain CIN8 (second series), hits give low values 1 | locus YEL061C, strain CIN8, hits give low values 1.01 | locus YER015W, strain faa2, hits give low values 1.01 | locus YER016W, strain bim1, hits give low values 0.99 | locus YER110C, hits give low values 1.02 | locus YER111C, strain swi4, hits give low values 0.984 | locus YER155C, strain BEM2 (second series), hits give low values 1.01 | locus YER155C, strain BEM2, hits give low values 1 | locus YER167W, strain BCK2, hits give low values 1.02 | locus YFR010W, strain ubp6, hits give low values 1.03 | locus YGL078C, strain dbp3, hits give low values 0.989 | locus YGL086W, strain mad1, hits give low values 1.02 | locus YGL167C, strain pmr1, hits give low values 1 | locus YGL173C, strain kem1, hits give low values 0.986 | locus YGL227W, strain vid30, hits give low values 0.987 | locus YGL240W, strain doc1, hits give low values 0.99 | locus YGL248W, strain PDE1, hits give low values 1.01 | locus YGL253W, strain hxk2, hits give low values 0.993 | locus YGR078C, strain PAC10, hits give low values 1 | locus YGR135W, strain pre9, hits give low values 0.987 | locus YGR229C, strain SMI1, hits give low values 1 | locus YGR252W, strain gcn5, hits give low values 1.05 | locus YHR013C, strain ard1, hits give low values 0.998 | locus YHR027C, strain rpn1, hits give low values 1 | locus YHR030C, strain SLT2, hits give low values 1.01 | locus YHR079C, strain IRE1 (second series), hits give low values 1 | locus YHR079C, strain IRE1, hits give low values 1.02 | locus YHR094C, strain hxt1, hits give low values 0.999 | locus YHR129C, strain ARP1, hits give low values 1.01 | locus YHR142W, strain chs7, hits give low values 0.969 | locus YHR200W, strain rpn10, hits give low values 1.01 | locus YIL066C, strain RNR3, hits give low values 1.01 | locus YIL073C, strain SPO22, hits give low values 1.09 | locus YIL125W, strain kgd1, hits give low values 0.997 | locus YIR030C, strain dcg1, hits give low values 1 | locus YJL092W, strain hpr5, hits give low values 0.998 | locus YJL095W, strain BCK1 (second series), hits give low values 0.995 | locus YJL095W, strain BCK1, hits give low values 1.02 and 1.01 | locus YJL115W, strain asf1, hits give low values 1 | locus YJL129C, strain trk1, hits give low values 0.987 | locus YJL134W, strain LCB3, hits give low values 1.01 | locus YJL154C, strain vps35, hits give low values 1.02 | locus YJL164C, strain tpk1, hits give low values 1.01 | locus YJL166W, strain qcr8, hits give low values 1.03 | locus YJL168C, strain set2, hits give low values 1.01 | locus YJL187C, strain SWE1 (second series), hits give low values 1 | locus YJL187C, strain SWE1, hits give low values 1.01 | locus YJR043C, strain POL32, hits give low values 1.04 | locus YJR066W, strain TOR1, hits give low values 1.02

From PubChem BioAssay AID1159580 (chemical genetic matrix, 2015)
